HSP90 inh – inhibitors of HSP90 luciferase refolding in rabbit reticulocyte lysate | inhibition, % at 5.6 µM | 290,000 compounds, 0.91% hits | luciferase refolding luminescence, 3 h;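 active = inhibition above the screen-wide mean plus 3 SD, computed separately per campaign, cut at about 16% in these data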;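 note: 0% = DMSO wells and 100% = 60 µM geldanamycin wells; inhibitors lower the luminescence because luciferase stays unfolded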
HSF1 inhib – HSF1 inhibition; NIH3T3-HGL HSE-luciferase, MG132-induced, luminescence 8 h; active compounds read low; AID 2098; 300,000 compounds, 0.77% hits; activity change, negative = inhibition, % at 7.5 µM (by protocol);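 active = more than half of replicate wells show activity change below -50%, luminescence cut by over half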;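 note: luciferase reports HSF-1 transcriptional activity via heat shock element; 0% = median of DMSO wells and -100% = zero luminescence signal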
SMARCA2 activ – activators of SMARCA2 function | 370,000 compounds, 1% hits | AID 652017 | activation, % at 9.1 µM | MG213 cells, MMTV-luciferase reporter, dexamethasone, overnight; in the data active = activation above about 7.8%;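 note: 0% = vehicle wells and 100% = reference activator wells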
GAA850 FXN act – activators of GAA850 frataxin (FXN) promoter; activation, % at 6 µM; HEK293 lucGAA850 FXN promoter luciferase reporter, 24 h; percent of 10 µM SAHA response; 360,000 compounds, 0.56% hits;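 active = activation above the average of all compounds screened plus 3 SD, cutoff fixed separately per campaign, cut at about 7.5% in these data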;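 note: 0% = DMSO wells and 100% = 10 µM SAHA wells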
PG9 binder – binds the HIV-1 gp120 antibody PG9; AID 624416; TR-FRET gp120-PG9 antibody binding; 360,000 compounds, 0.43% hits; inhibition, % at 6.7 µM; in the data active = inhibition above about 8.5%
AI-2 QS mod – Vibrio harveyi AI-2 quorum sensing modulation | Vibrio harveyi JMH597 AI-2 luminescence/OD600 ratio, 9 h; active compounds read low; strain lacks LuxN and CqsS sensors; 0 = neutral-control median | activity change, % at 7.5 µM | 300,000 compounds, 0.4% hits | AID 2094; in the data active = activity change below about -75%, passing the limit was not always enough;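 note: luminescence divided by OD600 gain over 9 h not by final OD600 alone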
SMARCA2 conf – SMARCA2 activation, confirmation screen; shares compounds with SMARCA2 activ; MG213 cells, MMTV-luciferase with dexamethasone, luminescence, overnight; MG213 cells expressing E1A, Rb sequestered; DMSO wells 0%, reference activator 100%; activation, % at 9.1 µM; 3,500 compounds, 30% hits; AID 652260;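 active = activation above its plate's cutoff, the mean activation of tested wells plus 3 SD, cut at about 7.9% in these data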
GAL4-VP16 Luc – activates GAL4-VP16 luciferase, flagging SMARCA2 activator hits; shares compounds with SMARCA2 activ; HEK293 GAL4-VP16 pG5luc reporter, luciferase luminescence; scaled: DMSO wells 0%, SAHA wells 100%; activation, % at 9.1 µM; 3,500 compounds, 41% hits; AID 686939;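 active = activation above the solvent-only control well mean plus 3 SD, averaged across control plates, cut at about 5.2% in these data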
* hit, by the source's call. In the library only some 3.4% were active in any assay of this set; here they are far more common.

What do the screens show for `O=C(c1ccc(Cl)cc1)c1cnc(-c2ccc(Cl)cc2)s1`?
HSP90 inh: 2; HSF1 inhib: 10; SMARCA2 activ: -3; GAA850 FXN act: -1; PG9 binder: 1; AI-2 QS mod: 24

What do the screens show for `O=C(CN1C(=O)c2ccccc2S1(=O)=O)Nc1cccc(S(=O)(=O)N2CCCCC2)c1`?
SMARCA2 activ: -4; GAA850 FXN act: 3; PG9 binder: -1

What do the screens show for `CCCCOc1ccc(NC(=O)CN2CCN(CC)CC2)cc1`?
HSP90 inh: -3; HSF1 inhib: 3; SMARCA2 activ: -1; GAA850 FXN act: 1; PG9 binder: 1; AI-2 QS mod: 0

What do the screens show for `CCCCn1c(CN(Cc2ccccc2)Cc2ccccc2)nc2c1c(=O)n(C)c(=O)n2C`?
HSP90 inh: 2; HSF1 inhib: 6; SMARCA2 activ: 9.8*; GAA850 FXN act: 0; PG9 binder: 0; AI-2 QS mod: 6; SMARCA2 conf: 0; GAL4-VP16 Luc: 0

How did COc1ccc(-n2c(SCC(=O)NC3CCCCCC3)nnc2-c2ccncc2)cc1 do in these assays?
SMARCA2 activ: 2

Results for CC(C)(C)OC(=O)COc1ccc(/C=N/NC(=O)CN2CCCCC2)cc1 ?
HSP90 inh: 6; HSF1 inhib: 8; SMARCA2 activ: 14*; GAA850 FXN act: 2; PG9 binder: 1; AI-2 QS mod: 1; SMARCA2 conf: 5; GAL4-VP16 Luc: 5.3*

Results for COc1cc2c(C#CCCO)c(-c3ccsc3)oc(=O)c2cc1OC ?
SMARCA2 activ: 9.3*; GAA850 FXN act: -4; PG9 binder: 2; SMARCA2 conf: 11*; GAL4-VP16 Luc: 2

What do the screens show for `CCN1CCN(c2ccc(NC(=O)c3cccc(F)c3)cc2Cl)CC1`?
HSP90 inh: -3; HSF1 inhib: 5; SMARCA2 activ: 14*; GAA850 FXN act: 3; PG9 binder: 0; AI-2 QS mod: 12; SMARCA2 conf: 9.1*; GAL4-VP16 Luc: 5.8*

How did CNc1cccc(-c2ccc(N3CCN(C)CC3)nc2)n1 do in these assays?
SMARCA2 activ: 9.1*; GAA850 FXN act: 6; PG9 binder: 0; SMARCA2 conf: 12*; GAL4-VP16 Luc: 7.7*

How did COC(=O)c1sccc1N/N=C/c1cccc(OC)c1O do in these assays?
HSP90 inh: 1; HSF1 inhib: -10; SMARCA2 activ: 3; GAA850 FXN act: 0; PG9 binder: 0; AI-2 QS mod: 33

Results for O=S1(=O)c2ccc(N3CCSCC3)cc2Oc2ccccc2CN1Cc1cn(Cc2cccc(C(F)(F)F)c2)nn1 ?
SMARCA2 activ: -1

Results for C[C@@H]1CN([C@@H](C)CO)C(=O)CCCn2nncc2CO[C@H]1CN(C)C(=O)c1ccc(N2CCN(C)CC2)cc1 ?
SMARCA2 activ: -1; GAA850 FXN act: 0; PG9 binder: 1

How did Cc1ccc(NC(=S)N/N=C/c2ccc(Cl)c([N+](=O)[O-])c2)cc1 do in these assays?
HSP90 inh: -7; HSF1 inhib: 7; SMARCA2 activ: 0; GAA850 FXN act: -1; PG9 binder: -2; AI-2 QS mod: 11

What do the screens show for `Nc1cccc(O)c1`?
SMARCA2 activ: 9.7*; GAA850 FXN act: 1; PG9 binder: -2; SMARCA2 conf: 5; GAL4-VP16 Luc: 1

How did C/C=C/c1ccc([C@H]2[C@@H](CN(CC(C)C)S(=O)(=O)c3ccccc3[N+](=O)[O-])N(C(=O)Nc3cccc(OC)c3)[C@H]2CO)cc1 do in these assays?
SMARCA2 activ: 0

Bioassay records from PubChem.
